Hit rate of the full screen: of about 330,000 compounds, about 1,100 (0.33%) were called active. The sample holds actives, similar compounds and a random draw of the others, so the mix is not that of the screen. Rule as the data show it: active = inhibition above about 35%; inactive = the rest.
Test: inhibitors of PMA/ionomycin-induced NF-kB reporter, 697 cells, primary screen, B-cell NF-kB inhibitor project, cell-based, luminescence, uHTS (AID 435022)
Settings: 697 B-cell NF-kB luciferase reporter, 16 h, at 4 µM, hits give high values

Row | SMILES | inhibition
1 | COC1(C2=NCCN2)COc2ccccc2O1 (stereo not given) | 17.1% (inactive)
2 | O=C(CN1C(=O)c2ccccc2S1(=O)=O)N1CCc2ccccc21 | 62.7% (active)
3 | CCOc1ccc(C(c2c(C)[nH][nH]c2=O)c2c(C)[nH][nH]c2=O)cc1OCC | 35.5% (active)
4 | Cc1[nH][nH]c(=O)c1C(c1ccc(-c2ccc(Cl)cc2)o1)c1c(C)[nH][nH]c1=O | 15.2% (inactive)
5 | COc1ccc2cc(CCl)c(Cl)nc2c1 | -1.58% (inactive)
6 | CC1(C)Cc2c(cnn2-c2cccc(F)c2)C(NC(=O)c2cc[n+]([O-])cc2)C1 (stereo not given) | -12.6% (inactive)
7 | O=C(Nc1ccccc1N1CCN(C(=O)c2ccccc2)CC1)c1ccco1 | 6.77% (inactive)
8 | COc1ccc(-c2cc(C(=O)NCCCN3CCOCC3)no2)cc1 | 28.1% (inactive)
9 | Cc1ccccc1-c1cc(C(=O)NCc2cccs2)n(CC2CC(c3cccnc3)=NO2)n1 (stereo not given) | -9.9% (inactive)
10 | O=c1[nH]c(-c2ccccc2)c(-c2ccccc2)[nH]1 | 35.4% (active)
11 | O=C(O)c1ccc(COc2c(F)c(F)cc(F)c2F)o1 | 4.23% (inactive)
12 | COc1ccc(NC(=O)Nc2ccc3c(c2)C(=O)N([C@H](C)CO)C[C@H](C)[C@@H](CN(C)C(=O)Nc2ccc4c(c2)OCO4)O3)cc1 | -1.97% (inactive)
13 | COc1ccc(CNC(=O)C[C@H]2C[C@H](C(=O)N3CCOCC3)[C@@]3(C)c4[nH]c5cc(CCC(=O)N(C)C)ccc5c4CCN3C2=O)cc1OC | 11.5% (inactive)
14 | COC(=O)Cn1c2ccc(C)cc2c2nc(C)sc21 | 20.4% (inactive)
15 | CC(=O)N(OCc1ccc(OC(C)C)c(Cl)c1)C(C)=O | -2.83% (inactive)
16 | CCCc1nc2c(C)cc(-c3nc4ccccc4n3C)cc2n1Cc1ccc(-c2ccccc2C(=O)O)cc1 | 44.7% (active)
17 | CCOC(=O)c1c(C)n(C)c2ccc(OC)c(NS(=O)(=O)CC)c12 | -4.31% (inactive)
18 | O=C(O)CCn1c(Cc2ccccc2)nc2ccccc21 | 5.45% (inactive)

Row | SMILES | inhibition
19 | O=C(COC(=O)c1ccc([N+](=O)[O-])cc1Cl)NC(=O)c1ccccc1 | -5.46% (inactive)
20 | COc1ccc(NC(=O)c2sccc2SCC#N)cc1 | 0.298% (inactive)
21 | CCOC(=O)C1CCN(C(=O)CSc2cc(=O)n(C)c3ccccc23)CC1 | 25% (inactive)
22 | COc1ccc(C(=O)n2nc(C)c(Br)c2C)cc1OC | -0.0717% (inactive)
23 | CCOC(=O)CSc1nnc(CNC(=O)c2cccs2)n1-c1ccccc1 | 9.72% (inactive)
24 | COc1ccc(C2C=C(c3ccc(Br)cc3)Nc3nc(NS(C)(=O)=O)nn32)cc1 (stereo not given) | 8.48% (inactive)
25 | CCCNC(=O)c1ccc(N2CCC3(CC2)CC(c2ccc(Cl)cc2)=NO3)c([N+](=O)[O-])c1 | -1.96% (inactive)
26 | CN(C(=O)CC(NC(=O)c1ccccc1)(c1ccccc1)c1ccccc1)c1ccccc1 | 12% (inactive)
27 | O=C(NCCCN1CCOCC1)c1cc(-c2ccc(Cl)cc2)on1 | 46.3% (active)
28 | Cn1c(CCCOc2ccc(Cl)cc2Cl)n[nH]c1=S | -42.5% (inactive)
29 | O=C(CSC1=NS(=O)(=O)c2cc(F)ccc2N1)Nc1ccccc1F | 1.35% (inactive)
30 | C=CCn1c(C)cc(C2=NNC(=NCC)SC2)c1C | 37.3% (active)
31 | CCOc1ccc(/C=C2\SC(=S)N(NC(=O)c3ccncc3)C2=O)cc1OC | -7.88% (inactive)
32 | c1ccc(Cc2cc[n+](Cc3ccccc3)cc2)cc1 | -7.68% (inactive)
33 | CCOC(=O)Cc1cc(=O)[nH]c(=O)[nH]1 | -9.76% (inactive)
34 | Cc1ccc(NC(=O)CSc2nnc(CNC(=O)c3ccccc3F)o2)cc1 | 0.808% (inactive)
35 | COC(=O)c1cc(OC)c(OC)cc1NC(=O)C1CCCO1 (stereo not given) | 6.92% (inactive)
